TDP1 cell CPT: qHTS for Inhibitors of human tyrosyl-DNA phosphodiesterase 1 (TDP1): qHTS in cells in presence of CPT; AID 686979, 2013; hit rate 12% among 420,000; chicken DT40 Tdp1-/-;hTDP1 cells + 20 nM CPT, ATP luminescence, 48 h; Potency, µM (top dose mostly 46.2 µM), usual class: inhibitors; note: nearly all actives have a fitted effect of over 55% in size
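Chicken DT40 Tdp1-/- cells complemented with human TDP1, 400 cells/well, exposed to compounds plus 20 nM camptothecin for at least 48 h at 37 C; viability read as ATP content by CellTiter-Glo luminescence.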
KB-V1 cytotox: qHTS assay for MDR1-selective chemotherapeutics: Primary screen using the drug-selected MDR subline cells KB-V1 | KB-V1 MDR cells viability, CellTiter-Glo, 72 h | Potency, µM (top dose mostly 46.1 µM), most hits filed as cytotoxic | hit rate 3.4% among 400,000; note: nearly all actives have a fitted effect of over 60% in size
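KB-V1 MDR subline cells in DMEM (phenol-red free, 10% FBS) exposed to compounds in qHTS concentration series for 72 h at 37 degrees C. Viability read by CellTiter-Glo luminescence; concentration-effect curves fitted after normalization and correction.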
KB-3-1 tox: qHTS assay for MDR1-selective chemotherapeutics: Primary screen using the parental adenocarcinoma cell KB-3-1. Potency, µM (series often up to 46.1 µM), actives largely listed as cytotoxic. AID 1347075, 2019. hit rate 1.4% among 400,000. KB-3-1 viability, CellTiter-Glo ATP luminescence, 72 h; note: nearly all actives have a fitted effect of over 60% in size
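KB-3-1 cells, DMEM (no phenol red) + 10% FBS; compound by pin transfer, 72 h, 37 °C. Readout: CellTiter-Glo luminescence after 10 min. Data normalized, curve-fitted.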
HT1080 IDH1KD tx: qHTS for induction of synthetic lethality in tumor cells producing 2HG: qHTS for the HT-1080-IDH1KD cell line. HT-1080 IDH1 knockdown viability, ATP luminescence, 48 h. Potency, µM (doses to about 46.1 µM), usual class: cytotoxic. hit rate 2% among 360,000
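Using the IDH1-knockdown HT-1080 line run in the same batch and compound series as the NT line, viability after 48 h at 37 °C was determined by CellTiter-Glo luminescence and expressed as % activity.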
DT40 TDP1 no CPT: qHTS for Inhibitors of human tyrosyl-DNA phosphodiesterase 1 (TDP1): qHTS in cells in absence of CPT | Potency, µM (doses to about 46.2 µM), actives largely listed as inhibitors | hit rate 15% among 420,000 | DT40 Tdp1-/- hTDP1 cells, no CPT, ATP luminescence, 48 h; note: nearly all actives have a fitted effect of over 55% in size
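Readout: luminescence from CellTiter-Glo after 30 min in the dark at RT. Cells: DT40 Tdp1-/- with stable hTDP1, 400/well. Exposure: compounds alone, ≥48 hr, 37 °C.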
HT1080-NT tox: qHTS for induction of synthetic lethality in tumor cells producing 2HG: qHTS for the HT-1080-NT fibrosarcoma cell line; HT-1080-NT fibrosarcoma viability, CellTiter-Glo ATP luminescence, 48 h; Potency, µM (titrated, usually from 46.1 µM), usual class: cytotoxic; hit rate 1.6% among 360,000;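 note: NT is the 2HG producing partner of a matched IDH1 knockdown line; nearly all actives have a fitted effect of over 55% in size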
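HT-1080-NT; 750 cells/well; 5% FBS RPMI; 48 h compound, 37 degrees C; CellTiter-Glo luminescence; curve fitting and curve-class assignment.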
Hits are given with their value; – = inactive; ? = inconclusive; · = no result shown; [ ] = dose if it differs, or a comment. Compounds with a hit are over-represented: about 19% of the library has one in this group of screens. Calls come from the whole dose curve; as a rule, active = well fitted curve in the direction sought with a large enough effect; inconclusive = small, poorly fitted or top-dose-only effect, or another doubt; inactive = no such curve, though single readings can be large; an effect the other way counts as inactive or inconclusive.

SMILES	TDP1 cell CPT	KB-V1 cytotox	KB-3-1 tox	HT1080 IDH1KD tx	DT40 TDP1 no CPT	HT1080-NT tox
Cc1ccccc1N1C(S)=C(C#N)C(=O)NC1c1cccs1 (centres undefined)	?	–	–	–	?	–
O=C(O)CC1(c2ccc(F)cc2)C2CC3CC(C2)CC1C3 (centres undefined)	–	–	–	–	–	–
COc1cc(-c2nc(C)cnc2C)cc2c1OCCN(C(=O)Cc1cc(OC)c(OC)c(OC)c1)C2	–[9.04 µM]	·	·	·	–	·
CC1CC(NS(=O)(=O)c2cc3c4c(c2)CCN4C(=O)CC3)CC(C)(C)C1 (centres undefined)	–	–	–	–	?	–
Cc1cc(C)c(S(=O)(=O)N2CCN(c3ccc([N+](=O)[O-])c(-n4nc(C)cc4C)c3)CC2)c(C)c1	26µM	–	–	–	21µM	–
COC(=O)c1ccc(NC(=O)c2cc3sccc3n2C)cc1	29µM	–	–	–	?	–
CCOC(=O)c1c(CSc2nc(C)cc(C)c2C#N)n(C)c2cc(Br)c(OC(C)=O)cc12	?	?	?	–	26µM	?
O=C(CNC(=O)c1ccccc1)Sc1ccccc1	?	–	–	–	18µM	–
Cc1[nH]n(C(N)=S)c(=O)c1N=Nc1ccc([N+](=O)[O-])cc1Cl	?	–	–	–	2.9µM	?
O=C1/C(=C\c2ccccc2)CN(C(=O)CCN2CCCCC2)C/C1=C/c1ccccc1	1.3µM	?	?	2.9µM	1.5µM	?
CCCN1C2CCCC1CC(NC(=O)C1CCCCC1)C2 (centres undefined)	–	–	–	–	–	?
Cc1nc2[nH]c(=O)[nH]c(=O)c2[nH]1	–[9.04 µM]	·	·	·	–[9.04 µM]	·
O=C(Oc1cccc2cccnc12)c1cccc(N2C(=O)C3C4CCC(C4)C3C2=O)c1 (centres undefined)	4.1µM	–	–	?	4.6µM	?
OCC[n+]1ccc(/C=C/c2c[nH]c3ccccc23)cc1	6.5µM	–	?	–	5.8µM	–
Cc1cc(C(=O)NC2CCCc3c2cnn3-c2ccc(C)c(C)c2)no1 (centres undefined)	14.6µM	?	?	–	?	–
CCc1nc2ccc(C(=O)NCc3cccs3)cn2c1N(CC)Cc1cccc(Br)c1	21µM	?	?	?	12µM	?
O=C(CSc1nnc(-c2ccncc2)n1Cc1ccco1)N1c2ccccc2Sc2ccc(Cl)cc21	15µM	–	?	–	–	–
CCOc1cc(C(=O)NCCc2sc(-c3ccc(F)cc3)nc2C)cc(OCC)c1OCC	?	–	–	·	?	·
Cc1nn(-c2ccccc2)c(Cl)c1C(=O)NCC1CCCO1 (centres undefined)	–	–	–	–	–	–
C[C@@H](c1ccccc1)N1Cc2ccccc2Oc2cc(Br)ccc2S1(=O)=O	?	–	?	–	–	–
C=CCn1c(SCCN2CCCC2)nc2c([nH]c3ccccc32)c1=O	–	–	–	–	–	–
CSCCC(NC(=O)OCc1ccccc1)C(=O)NCc1cccnc1 (centres undefined)	–	–	–	–	–	–
COc1ccc2c(ccc[n+]2CC(=O)c2ccccc2)c1	?	?	–	–	–	–
COc1ccc(CNC(=O)C(C)N2Cc3ccccc3C2=O)cc1 (centres undefined)	–	?	–	·	–	·
CCCCOc1cccc(C(=O)N(Cc2ccc(Cl)cc2)C2CCS(=O)(=O)C2)c1 (centres undefined)	15µM	?	–	·	?	·
SMILES	TDP1 cell CPT	KB-V1 cytotox	KB-3-1 tox	HT1080 IDH1KD tx	DT40 TDP1 no CPT	HT1080-NT tox
CCc1noc(C)c1C(=O)N1CCN(S(=O)(=O)c2ccccc2C(F)(F)F)CC1	–	–	–	–	–	–
COc1cc2c(cc1OC)C(C(=O)Nc1ccc3c(c1)OCCO3)C(c1cccnc1)N(C)C2=O (centres undefined)	?	?	–	–	?	–
Cc1nc2c(C(=O)NCCc3ccccc3)cnn2c(C)c1Cc1c(F)cccc1Cl	14.6µM	–	–	·	16.4µM	·
O=S(=O)(O)CC(S)CS (centres undefined)	8.4µM	·	·	·	4.7µM	·
O=C(N/N=C/c1cccc([N+](=O)[O-])c1)c1ccc(COc2ccccc2-c2ccccc2)cc1	21µM	16µM	?	–	23µM	–
Cc1ccc2cc(CCNC(=O)C(C)C)c(=O)[nH]c2c1C	–	–	–	–	–	?
COc1ccccc1NC(=O)Cn1cnc2c(cnn2-c2ccc(C)c(C)c2)c1=O	–	13µM	–	–	?	–
COCCn1c(C)cc(O)c(C(c2ccc(OC)cc2)N2CCN(c3ccccc3)CC2)c1=O (centres undefined)	–	–	–	·	–	·
COc1ccc(Nc2c3c(c(C#N)c4nc5ccccc5n24)CCC3)cc1	–	–	–	–	–	–
CCOCCc1nn2c(=O)cc(COC(=O)COc3ccccc3Cl)nc2s1	–	–	–	·	–	·
CC(=O)OC1CCC2C3CCc4cc(OP(=O)(N5CC5)N5CC5)ccc4C3CCC12C (centres undefined)	?	–	–	–	?	–
CCn1nc(C(=O)NC2=NCCS2)c2ccccc2c1=O	–	–	–	–	–	–
CC1=C(C(=O)Nc2ccccn2)C(c2cn(C)nc2C)C2=C(CCCC2=O)N1 (centres undefined)	–	–	–	–	–	–
Cc1nc(NC(=O)c2ccccc2)sc1C1(C)CC(c2ccccc2F)=NO1 (centres undefined)	–	–	–	–	–	–
CCC(C)NCC(=O)Nc1ccc(S(N)(=O)=O)cc1 (centres undefined)	?	–	–	–	–	–
O=C(NCCOc1ccccc1)c1cc([N+](=O)[O-])ccc1N1CCOCC1	1.8µM	?	?	7.3µM	1.6µM	?
COc1ccc(NC(=O)c2c(-c3ccc(C)cc3)nnc3ccccc23)c(OC)c1	18µM	–	–	·	16µM	·
Cn1nc(C(=O)NC2CCCCC2)c2ccccc2c1=O	–	16.4µM	–	–	–	–
N/C(=N\OC(=O)c1csnn1)c1ccc(C(F)(F)F)cc1	–	–	–	–	–	–
